For 40 molecules, growth results are on record in PubChem BioAssay (NCI).

This is part of a sample that, as a whole, favours compounds with a hit. Of some 83,000 tested, about 20% had one in any assay.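 96-well plates, one dose, 48 hours. Percent growth reported; active if below 10.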 The source made the active and inactive calls.

In the assay the test system is MDA-MB-468 breast. Put plainly: NCI-60 one-dose screen, 48 h (100 = growth as untreated, 0 = no growth, -100 = all killed). Particulars: 10 µM unless noted.
On to `COc1ccc(-c2conc2-c2ccccc2)cc1`, for which the growth is -4.68% (active).

On to `N#Cc1c(-c2ccco2)nc2c(c(-c3ccccc3)nn2-c2ccccc2)c1-c1ccc(O)cc1`, for which the growth is 92.4% (inactive).

Turning to `CC(=O)OC(C(=O)O)c1ccccc1` (stereo not given), the growth was 104% (inactive).

`C/C(=C(/c1ccccc1)c1ccc(OCC(O)CN2CCOCC2)cc1)c1ccccc1` (stereo not given): the growth was 85.1% (inactive).

Take `COC(=O)CNC(=O)C(=O)c1c(O)c(O)c(C(C)C)c2cc(C)c(-c3c(C)cc4c(C(C)C)c(O)c(O)c(C(=O)C(=O)NCC(=O)OC)c4c3O)c(O)c12`: the growth was 15.8% (inactive).

Take `Cn1cc(-c2nc(N)nnc2-c2c[nH]c3ccc(Br)cc23)c2cc(F)ccc21`: the growth is 75.5% (inactive).

Take `O=C(CCCCCNC(=O)c1cc(=O)c(O)co1)Nc1ccccc1`: the growth was 108% (inactive).

For the molecule `CCOC(=S)Sc1ccc([N+](=O)[O-])cc1[N+](=O)[O-]`, the growth is 52.7% (inactive).

For the molecule `COc1ccc(-c2n[nH]nc2-c2cc(OC)c(OC)c(OC)c2)cc1`, the growth was -0.494% (active).

On to `CNC(=O)c1cc(Oc2ccc3nc(Nc4cc(Cl)cc(Cl)c4)ccc3c2)ccn1`, for which the growth was 54.1% (inactive).

As to `CC(=O)c1cc(O)c2ccccc2c1O`, the growth was 63.9% (inactive).

Consider `COc1cc2c3c(n(CCCNC4CCC4)c(=O)c2cc1OC)-c1cc2c(cc1C3=O)OCO2`, for which the growth was 30.6% (inactive).

In the case of `O=C1c2c(c3c4cccnc4[nH]c3c3ccc4ccccc4c23)C(=O)N1CCN1CCNCC1`, the growth was 87.1% (inactive).

As for `Nc1ncnc2c1nc(N)n2C1OC(CO)C(O)C1O` (stereo not given), the growth is -73.6% (active).

For `C[C@@H](Nc1c(C#N)cnc2ccc(-c3cnc(N)nc3)cc12)c1ccccc1`, the growth was -8.47% (active).

Consider `O=C1CCC(=O)N1Cc1ccccc1`, for which the growth was 88.2% (inactive).

For the molecule `O=C1NC(=O)[C@@H](c2cn3c4c(cccc24)CCC3)[C@@H]1c1c[nH]c2ccccc12`, the growth was -0.826% (active).

On to `COc1cc2nc(C(=O)N3CCCCC3)cc(Nc3ccccc3)c2cc1OC`, for which the growth is 131% (inactive).

For the molecule `CC1C(c2ccccc2)OCCN1C(=S)Nc1ccc(S(=O)(=O)N2CCCCC2)cc1` (stereo not given), the growth is 80.4% (inactive).

Take `CCOC(=O)c1c(C)oc2ncnc(Nc3ccc(NC(=O)Nc4cccc(Cl)c4)cc3)c12`: the growth is 49.7% (inactive).

Regarding `Cc1[nH]c(C(=O)Nc2ccccc2OC2CCNCC2)c(Cl)c1Cl`, the growth was 16.2% (inactive).

`COc1ccc(CC(C#N)c2cc3ccccc3[nH]2)cc1` (stereo not given): the growth was 89.6% (inactive).

For the molecule `Cn1c2ccccc2c2c3[nH]c(=O)[nH]c(=O)c3c3c4ccccc4n(C)c3c21`, the growth was 32.4% (inactive).

Take `O=C(Nc1cccc(-n2cc(-c3ccncc3)c(-c3ccc(Cl)c(O)c3)n2)c1)Nc1ccc(Cl)c(C(F)(F)F)c1`: the growth was -49.5% (active).

Turning to `Fc1ccc(Nc2nnc(-c3ccc(Cl)cc3)o2)cc1`, the growth is 97.9% (inactive).

In the case of `Cc1ccc(-c2nn(C)c(=O)c3noc(-c4ccc(C)cc4)c23)cc1`, the growth was 19.8% (inactive).

With `Cn1ncc2ncc(-c3ccc4ncc(C#N)c(N5CCc6cc(F)c(Cl)cc65)c4c3)cc21`, the growth is 8.25% (active).

As for `O=C1c2ccccc2C(=O)c2c1ccc1[nH]c(-c3cccs3)nc21`, the growth is 99.6% (inactive).

Regarding `CCOC(=O)CSc1ncnc2c1c(-c1ccccc1)c(-c1ccccc1)n2-c1ccc(C)cc1`, the growth was 51.9% (inactive).

Take `CNC(=O)c1ccccc1Nc1nc(Nc2cc(OC)c(OC)c(OC)c2)ncc1Br`: the growth is -46.6% (active).

As to `Cc1cccc2c3c(sc12)C(c1ccc(Cl)cc1)C(C#N)=C(N)O3` (stereo not given), the growth was 17.3% (inactive).

For the molecule `CC(O)Cn1cnc2c1c(=O)n(C)c(=O)n2C` (stereo not given), the growth was 78.5% (inactive).

As to `O=C(CCCNC(=O)c1nc(-c2ccccc2)n(-c2ccccc2)n1)NO`, the growth was 98.8% (inactive).

For `CCN1CCN(Cc2ccc(NC(=O)Nc3ccc(-n4ccc5c(NC(=O)c6ccccc6)nccc54)cc3)cc2C(F)(F)F)CC1`, the growth is 60.1% (inactive).

Consider `Clc1ccc2c(c1)N(c1ncnc3ccc(-c4cnc5[nH]ncc5c4)cc13)CC2`, for which the growth is 3.65% (active).

As to `C/C(=N/Nc1nc2ccccc2n1C)c1ccccn1`, the growth was -41.9% (active).

On to `O=[N+]([O-])c1ccc(-c2nc(N(CCO)CCO)c3ccccc3n2)o1`, for which the growth was -73.5% (active).

With `COc1ccc2sc(-n3nc4nc5n(c(=O)c4c3N)-c3ccccc3Sc3ccccc3-5)nc2c1`, the growth is 88.9% (inactive).

`Cc1c(CN(C)C)cc(C(C)C)cc1C(C)C`: the growth was 100% (inactive).

With `O=C(Nc1cccc(F)c1)c1cc(=O)[nH]c2cc(Br)ccc12`, the growth is 55.3% (inactive).
